Shown are actives, neighbours in structure and some others; about 4.1% of the full set was active somewhere.
hgDAF12 agonist: agonists of H. glycines DAF-12 nuclear receptor. HEK293 GAL4-hgDAF12 UAS-luciferase reporter, agonist luminescence; normalized to butyrate control. activation, % at 6.8 µM. 370,000 tested, 1.8% active;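 active = activation above a cutoff set at the mean of all screened compounds plus 3 SD, cut at about 10% in these data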;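 note: 0% = DMSO wells and 100% = sodium butyrate wells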
DAX1 inh-1: inhibitors of DAX1 repression of SF-1 activated StAR promoter; HEK293T StAR-luciferase reporter, SF-1/DAX-1 repression relief; inhibition, % at 6.8 µM; 370,000 tested, 1.1% active; AID 652010;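 active = inhibition above the mean over all tested compounds plus 3 SD, cut at about 3.6% in these data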;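 note: 0% = DAX-1 cells with DMSO and 100% = cells lacking DAX-1 with DMSO; higher inhibition means more luminescence from relief of DAX-1 repression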
hcDAF12 agonist: activates DAF-12 receptor from parasite H. contortus; HEK293 hcDAF-12 lit1-tk-luc reporter, luminescence; 0% DMSO, 100% Δ7-dafachronic acid; activation, % at 6.8 µM; 370,000 tested, 1.4% active; AID 652067;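 active = activation above the mean of all tested compounds plus 3 SD, cut at about 5.5% in these data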;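 note: 100% = response to 3 µM Δ7-dafachronic acid high control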
DAX1 inh-2: inhibits human nuclear receptor DAX1 | P51843 | HEK293 Gal4-DAX1 luciferase reporter, luminescence | inhibition, % at 6.75 µM | 340,000 tested, 0.99% active | AID 504766;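 active = inhibition above the mean over all tested compounds plus 3 SD, cut at about 4.2% in these data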;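 note: 0% = DAX1-transfected cells with DMSO and 100% = empty-vector control cells with DMSO; inhibition shows as a rise in luminescence from relieved DAX1 repression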
ssDAF12 agonist: activates DAF-12 receptor from parasite S. stercoralis; HEK293 ssDAF-12/GRIP1 lit1-tk-luc reporter, luminescence; % of 3 µM dafachronic acid response; activation, % at 6.8 µM; 370,000 tested, 1% active; AID 652126;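 active = activation above the mean over all tested compounds plus 3 SD, cut at about 0.9% in these data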;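 note: 0% = DMSO-only wells and 100% = 3 µM delta7-dafachronic acid wells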
hgDAF12 conf: hgDAF-12 agonism, confirmation assay. 3,300 tested, 80% active. HEK293 GAL4-hgDAF12 luciferase reporter, agonist mode; percent of butyrate response. AID 743050. shares compounds with hgDAF12 agonist. activation, % at 6.8 µM;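 active = mean activation over triplicate wells above the hit cutoff derived from the earlier primary screen, cut at about 11% in these data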;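 note: 0% = DMSO low control and 100% = 2 mM sodium butyrate high control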
LXR ag 2: activates human LXR-beta, counter-screen for DAF-12 agonists; shares compounds with hgDAF12 agonist; HEK293 Gal4-LXR luciferase reporter, 24 h; activation, % at 6.8 µM; 3,300 tested, under 10 active;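 active = mean activation of the triplicate above a set limit carried over from the primary screen, none filed active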
Target sequence (P55055 whole entry, looked up, the tested form may be a part): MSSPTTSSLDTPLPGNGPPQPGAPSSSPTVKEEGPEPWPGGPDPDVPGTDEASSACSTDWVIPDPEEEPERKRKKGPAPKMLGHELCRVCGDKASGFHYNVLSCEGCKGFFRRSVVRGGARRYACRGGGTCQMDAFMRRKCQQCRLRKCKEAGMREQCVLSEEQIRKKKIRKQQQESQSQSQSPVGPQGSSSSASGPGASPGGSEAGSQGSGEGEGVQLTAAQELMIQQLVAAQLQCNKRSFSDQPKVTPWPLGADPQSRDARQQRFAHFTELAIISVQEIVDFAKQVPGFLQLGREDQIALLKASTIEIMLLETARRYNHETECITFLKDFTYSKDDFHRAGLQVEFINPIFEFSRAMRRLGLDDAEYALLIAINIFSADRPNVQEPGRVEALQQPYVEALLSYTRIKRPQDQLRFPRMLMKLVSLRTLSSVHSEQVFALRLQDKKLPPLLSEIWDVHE
Numbers without * were called inactive; · = not tested or not shown.

SMILES	hgDAF12 agonist	DAX1 inh-1	hcDAF12 agonist	DAX1 inh-2	ssDAF12 agonist	hgDAF12 conf	LXR ag 2
COc1ccc(/C=C2\SC(=O)N(CCc3nnc(N)s3)C2=O)cc1	16*	4.1*	4	2	1	10	1
Cc1oc(-c2ccc(-c3ccccc3)cc2)nc1CN1CCN(CC(=O)N(C)C)CC1	15*	3	6.5*	1	0	14*	1
O=C(Nc1ccccc1)c1cc2ccccc2c(=O)s1	18*	2	4	2	-1	14*	1
Cc1ccc(C(=O)NCCCc2ccccc2)c(C)c1	15*	3	5	6.8*	0	16*	1
COc1ccc2c(c(-c3ccccc3)cn2C)c1-c1ccccc1	1	0	1	·	-1	·	·
CCc1ccc(-c2csc(NC(=O)C3CCCO3)c2C(=O)OC(C)C)cc1 (centres undefined)	-2	-1	-1	1	-1	·	·
CC(=O)Oc1ccccc1-c1nc(/C=C/c2ccccc2)no1	17*	3	6.3*	2	0	18*	1
c1ccc(-c2noc(-c3cccnc3)n2)nc1	14*	3	1	1	0	12*	0
CC(=O)Nc1cccc(NC(=O)c2ccc(COc3ccccc3)cc2)c1	13*	2	3	1	0	17*	1
C=CCN1[C@H](C)COc2cccc(N3CCSCC3)c2S1(=O)=O	2	-1	-1	·	0	·	·
Nc1nc(N)nc(-c2ccc(Cl)c(Cl)c2)n1	21*	1	0	4	-1	18*	1
Nc1nc(N)nc(-c2cccc(Br)c2)n1	14*	4.2*	1	3	0	11*	0
O=c1cc(CO)[nH]cc1OCc1ccccc1	2	0	0	-1	-1	·	·
COc1ccccc1N1CCN(c2ccc3c(c2)S(=O)(=O)c2cccc(C(=O)NCc4cccc(F)c4)c2C3=O)CC1	3	0	0	-3	-2	·	·
O=C(Nc1ccc2c(c1)CCC2)Nc1ccc2c(c1)OCO2	14*	1	1	2	-1	14*	1
CCCNc1c(NS(=O)(=O)c2cccc(C#N)c2)c(=O)oc2ccccc12	0	-1	-2	1	-1	·	·
COc1cc2cc(CN(C(=O)NC3CCCCC3)C3CCCC3)c(=O)[nH]c2cc1OC	-3	0	0	0	-1	·	·
C=C1C(O)C[C@@H](C(C)C)N(CC(C)C)S1(=O)=O (some centres undefined)	-1	0	1	0	-1	·	·
O=S(=O)(NNc1ncc(C(F)(F)F)cc1Cl)c1ccc(F)cc1F	1	3	3	1	0	·	·
COC(=O)c1ccccc1NC(=O)c1onc(C)c1Cl	3	0	0	1	-1	·	·
CCOc1ccc2nc(NC(=O)Nc3ccccc3)sc2c1	15*	2	2	4.5*	-1	16*	1
CC(C)c1ccc(C2NC(=O)c3ccccc3O2)cc1 (centres undefined)	5	1	2	1	-1	·	·
C=CC[C@@]1(c2ccc(Br)cc2OC)Oc2ccccc2-c2nccnc21	0	-1	-2	·	-2	·	·
O=C(NCc1ccccc1)c1nc2ccccc2s1	2	-1	1	1	-2	·	·
Clc1ccc2nc(N3CCCCC3)[nH]c2c1	20*	4.5*	5.7*	1	0	17*	1
SMILES	hgDAF12 agonist	DAX1 inh-1	hcDAF12 agonist	DAX1 inh-2	ssDAF12 agonist	hgDAF12 conf	LXR ag 2
CCOc1ccc2nc(NC(=O)C3CCCO3)sc2c1 (centres undefined)	18*	3	4	2	0	16*	1
CCOC(=O)/C=C/c1cccc(C)c1O	14*	4.5*	1	·	0	12*	0
Cc1ccc2nc(-c3cccc(Cl)c3)c(Cc3ccsc3)n2c1	16*	2	2	·	1	8	0
CCOC(=O)CC(=O)CSc1nc2c(C)c(C)ccc2cc1C	0	0	1	-1	0	·	·
O=C(CCn1c(=S)oc2ccccc21)Nc1cccc(O)c1	3	-1	0	-1	-2	·	·
Cc1cccc(Nc2nnc(SCC(=O)NCC3CCCO3)s2)c1C (centres undefined)	6	-1	2	-1	-1	·	·
CCN(CC)c1ccc(/C=N/NC(=O)c2ccoc2C)cc1	17*	2	5	1	0	19*	1
Nn1c(SCC(=O)Nc2nccs2)nnc1C1CC1	-2	2	-1	1	-1	·	·
O=c1/c(=C\c2ccc3c(c2)OCO3)sc2n1CCCN=2	19*	3	3	4.6*	0	14*	1
C#CCN1CC(N(C)CCOC(=O)CC2C=CCC2)CS1(=O)=O (centres undefined)	2	1	-1	·	-1	·	·
COC(=O)[C@]12C[C@H](CC(=O)NCc3cccc(C(F)(F)F)c3)C(=O)N(Cc3ccco3)C1=C[C@H](C(C)(C)C)O[C@@H]2C	1	0	-3	·	-1	·	·
Cc1cn2c(nc(=O)c3cccnc32)s1	-3	-1	-1	2	-1	·	·
c1ccc(-c2noc(C34CC5CC(CC(C5)C3)C4)n2)cc1	0	0	0	-1	-1	·	·
Cc1cc(C)n2nc(SCC(=O)Nc3ccc(O)cc3)nc2n1	15*	0	-2	0	-1	1	0
c1ccc(CN=C2NN=C(c3cc4ccccc4o3)CS2)cc1	3	0	-1	2	-1	·	·
COc1cc2c(NCCCCCCO[N+](=O)[O-])ncnc2c(OC)c1OC	-5	-4	-2	·	-1	·	·
O=C(CN1CCN(S(=O)(=O)c2ccc(Cl)c(Cl)c2)CC1)N1CCCC1	0	0	-1	1	-1	·	·
CCc1ccc(-c2cc(C(=O)N/N=C/c3c[nH]c4ccccc34)[nH]n2)cc1	18*	-3	3	0	1	1	0
COc1ccc(-c2nc(C#N)c(NCc3ccco3)o2)cc1	16*	2	-1	1	-1	16*	0
COc1cc(/C=N/OCC(=O)Nc2cc(C)cc(C)c2)ccc1OCc1ccc(Cl)cc1	16*	1	5	-1	-1	10	1
Cc1ccc([N+](=O)[O-])cc1NC(=O)C1CCN(S(C)(=O)=O)CC1	1	1	0	-1	-2	·	·
O=C(NC1CCCCC1)c1cc(-c2ccccc2O)on1	13*	2	1	3	0	15*	1
Nc1ccc(-c2nc3ncccc3o2)c(Cl)c1	18*	3	6.0*	5.6*	0	16*	1
